About 7,900 targets were measured; listed, in parts, are those with a hit and a random draw of the rest. About 0.6% of all pairs of compound and target were hits.

Sequence of UniProt Q13464 (Q13464 whole entry, looked up): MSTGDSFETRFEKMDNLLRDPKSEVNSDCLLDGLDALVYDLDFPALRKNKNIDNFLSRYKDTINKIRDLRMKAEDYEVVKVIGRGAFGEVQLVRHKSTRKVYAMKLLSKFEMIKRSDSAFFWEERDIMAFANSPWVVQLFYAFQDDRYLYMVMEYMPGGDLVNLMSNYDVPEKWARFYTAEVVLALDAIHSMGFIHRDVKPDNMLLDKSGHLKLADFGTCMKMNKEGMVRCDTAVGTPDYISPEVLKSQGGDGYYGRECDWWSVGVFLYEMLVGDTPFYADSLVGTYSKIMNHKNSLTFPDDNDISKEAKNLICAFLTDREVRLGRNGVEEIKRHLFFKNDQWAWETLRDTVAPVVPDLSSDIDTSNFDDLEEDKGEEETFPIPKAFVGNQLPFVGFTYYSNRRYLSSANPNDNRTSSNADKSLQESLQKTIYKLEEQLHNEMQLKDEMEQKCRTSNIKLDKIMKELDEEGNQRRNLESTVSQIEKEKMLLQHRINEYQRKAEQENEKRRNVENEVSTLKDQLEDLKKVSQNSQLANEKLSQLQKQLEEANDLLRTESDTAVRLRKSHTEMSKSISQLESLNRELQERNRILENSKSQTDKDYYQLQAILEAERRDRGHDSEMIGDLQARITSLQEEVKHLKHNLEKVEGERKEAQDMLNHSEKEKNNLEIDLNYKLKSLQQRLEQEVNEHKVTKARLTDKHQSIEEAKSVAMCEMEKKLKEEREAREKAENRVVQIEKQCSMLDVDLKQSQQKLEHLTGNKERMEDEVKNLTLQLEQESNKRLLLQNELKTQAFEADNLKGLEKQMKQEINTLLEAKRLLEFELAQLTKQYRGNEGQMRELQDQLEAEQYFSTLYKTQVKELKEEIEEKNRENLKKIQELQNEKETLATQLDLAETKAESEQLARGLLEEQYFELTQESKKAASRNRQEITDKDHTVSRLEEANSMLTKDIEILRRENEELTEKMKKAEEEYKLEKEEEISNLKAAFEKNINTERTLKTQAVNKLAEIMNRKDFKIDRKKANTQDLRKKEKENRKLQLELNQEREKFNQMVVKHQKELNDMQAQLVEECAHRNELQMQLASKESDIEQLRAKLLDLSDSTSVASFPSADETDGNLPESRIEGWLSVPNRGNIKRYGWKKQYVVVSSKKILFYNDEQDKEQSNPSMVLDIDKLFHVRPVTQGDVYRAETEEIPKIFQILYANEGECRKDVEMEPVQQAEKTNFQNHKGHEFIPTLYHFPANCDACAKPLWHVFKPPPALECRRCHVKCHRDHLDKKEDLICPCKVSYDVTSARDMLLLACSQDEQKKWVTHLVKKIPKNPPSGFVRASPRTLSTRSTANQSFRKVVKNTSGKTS
Sequence of UniProt Q7Z6E9 (Q7Z6E9 whole entry, looked up): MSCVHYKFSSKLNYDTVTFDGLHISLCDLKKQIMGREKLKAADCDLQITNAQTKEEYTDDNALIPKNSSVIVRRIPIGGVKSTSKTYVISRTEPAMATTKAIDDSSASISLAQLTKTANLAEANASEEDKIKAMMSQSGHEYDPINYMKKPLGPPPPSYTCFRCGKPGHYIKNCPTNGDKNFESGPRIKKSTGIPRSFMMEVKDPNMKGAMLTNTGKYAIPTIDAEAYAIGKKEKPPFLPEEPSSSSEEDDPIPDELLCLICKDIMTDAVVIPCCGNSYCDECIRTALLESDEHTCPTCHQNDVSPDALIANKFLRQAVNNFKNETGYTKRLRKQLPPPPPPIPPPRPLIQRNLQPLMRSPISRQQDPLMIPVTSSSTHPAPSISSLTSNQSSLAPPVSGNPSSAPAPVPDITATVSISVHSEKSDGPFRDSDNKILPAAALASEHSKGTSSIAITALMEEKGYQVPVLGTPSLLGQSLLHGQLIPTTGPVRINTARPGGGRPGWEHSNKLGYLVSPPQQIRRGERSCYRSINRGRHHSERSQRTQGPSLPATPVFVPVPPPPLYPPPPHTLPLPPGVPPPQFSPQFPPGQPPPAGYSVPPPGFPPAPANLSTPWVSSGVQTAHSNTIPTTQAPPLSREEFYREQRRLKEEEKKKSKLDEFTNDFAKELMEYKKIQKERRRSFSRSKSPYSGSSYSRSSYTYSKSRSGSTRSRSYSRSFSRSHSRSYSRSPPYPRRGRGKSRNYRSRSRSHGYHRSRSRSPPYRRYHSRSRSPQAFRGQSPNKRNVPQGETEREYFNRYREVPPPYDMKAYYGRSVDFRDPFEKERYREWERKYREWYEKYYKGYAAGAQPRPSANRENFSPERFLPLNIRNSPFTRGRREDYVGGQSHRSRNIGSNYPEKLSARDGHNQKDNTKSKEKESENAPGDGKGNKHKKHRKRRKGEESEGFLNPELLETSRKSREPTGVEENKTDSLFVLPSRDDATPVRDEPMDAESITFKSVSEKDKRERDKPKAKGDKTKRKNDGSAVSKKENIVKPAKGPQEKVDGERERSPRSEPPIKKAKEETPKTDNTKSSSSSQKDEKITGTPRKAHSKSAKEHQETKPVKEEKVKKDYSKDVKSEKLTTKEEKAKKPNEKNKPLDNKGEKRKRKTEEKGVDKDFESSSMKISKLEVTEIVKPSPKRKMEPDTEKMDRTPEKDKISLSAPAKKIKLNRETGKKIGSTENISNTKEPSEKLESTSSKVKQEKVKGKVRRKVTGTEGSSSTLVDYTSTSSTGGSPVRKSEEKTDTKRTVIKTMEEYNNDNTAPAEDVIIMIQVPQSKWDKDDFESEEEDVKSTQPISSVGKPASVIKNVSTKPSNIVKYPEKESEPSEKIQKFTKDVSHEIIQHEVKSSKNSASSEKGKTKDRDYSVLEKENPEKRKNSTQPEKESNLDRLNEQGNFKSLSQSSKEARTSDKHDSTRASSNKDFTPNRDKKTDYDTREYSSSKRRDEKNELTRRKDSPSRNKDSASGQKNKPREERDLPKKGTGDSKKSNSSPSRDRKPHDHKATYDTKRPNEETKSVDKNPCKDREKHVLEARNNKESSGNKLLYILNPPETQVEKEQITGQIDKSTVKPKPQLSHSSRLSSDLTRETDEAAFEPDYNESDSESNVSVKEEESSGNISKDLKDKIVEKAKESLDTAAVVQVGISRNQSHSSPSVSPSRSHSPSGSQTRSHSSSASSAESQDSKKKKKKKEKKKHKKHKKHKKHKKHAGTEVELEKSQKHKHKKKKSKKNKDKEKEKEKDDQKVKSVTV
Sequence of UniProt P35244 (P35244 whole entry, looked up): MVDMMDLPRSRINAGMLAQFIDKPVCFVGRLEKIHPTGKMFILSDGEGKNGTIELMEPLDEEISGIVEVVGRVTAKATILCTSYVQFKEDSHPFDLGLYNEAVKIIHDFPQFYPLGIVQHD
Sequence of UniProt Q9UKL0 (Q9UKL0 whole entry, looked up): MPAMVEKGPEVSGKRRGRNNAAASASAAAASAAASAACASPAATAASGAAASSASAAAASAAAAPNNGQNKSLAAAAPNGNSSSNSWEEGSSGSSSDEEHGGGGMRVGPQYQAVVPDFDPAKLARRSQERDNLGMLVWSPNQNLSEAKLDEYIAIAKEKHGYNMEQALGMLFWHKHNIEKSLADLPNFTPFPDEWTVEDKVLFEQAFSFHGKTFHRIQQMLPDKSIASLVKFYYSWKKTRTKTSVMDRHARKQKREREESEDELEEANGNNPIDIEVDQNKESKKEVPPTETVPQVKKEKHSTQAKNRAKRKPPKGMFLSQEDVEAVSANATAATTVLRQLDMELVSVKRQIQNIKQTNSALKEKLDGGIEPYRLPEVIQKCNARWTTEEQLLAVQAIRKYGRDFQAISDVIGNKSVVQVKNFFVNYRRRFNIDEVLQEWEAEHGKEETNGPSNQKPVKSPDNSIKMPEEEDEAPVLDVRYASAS
Sequence of UniProt Q5PRF9 (Q5PRF9 whole entry, looked up): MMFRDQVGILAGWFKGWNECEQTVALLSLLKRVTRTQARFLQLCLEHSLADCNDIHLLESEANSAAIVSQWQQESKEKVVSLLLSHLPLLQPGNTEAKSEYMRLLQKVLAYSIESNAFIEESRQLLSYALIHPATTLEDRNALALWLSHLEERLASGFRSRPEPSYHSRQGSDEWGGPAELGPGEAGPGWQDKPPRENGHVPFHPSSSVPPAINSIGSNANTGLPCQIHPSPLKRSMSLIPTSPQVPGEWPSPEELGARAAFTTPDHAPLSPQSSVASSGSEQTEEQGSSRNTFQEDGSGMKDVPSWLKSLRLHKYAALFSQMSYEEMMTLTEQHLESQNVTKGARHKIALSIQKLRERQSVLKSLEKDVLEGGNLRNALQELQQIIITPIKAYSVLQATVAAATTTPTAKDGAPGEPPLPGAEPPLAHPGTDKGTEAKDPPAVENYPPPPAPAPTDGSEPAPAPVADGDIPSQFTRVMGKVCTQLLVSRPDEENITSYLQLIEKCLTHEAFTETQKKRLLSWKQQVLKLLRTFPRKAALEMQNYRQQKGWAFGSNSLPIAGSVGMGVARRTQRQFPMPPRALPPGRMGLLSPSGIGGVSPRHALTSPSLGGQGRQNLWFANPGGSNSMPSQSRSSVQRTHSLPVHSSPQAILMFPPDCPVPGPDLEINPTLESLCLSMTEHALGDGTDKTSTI
Sequence of UniProt Q9BY42 (Q9BY42 whole entry, looked up): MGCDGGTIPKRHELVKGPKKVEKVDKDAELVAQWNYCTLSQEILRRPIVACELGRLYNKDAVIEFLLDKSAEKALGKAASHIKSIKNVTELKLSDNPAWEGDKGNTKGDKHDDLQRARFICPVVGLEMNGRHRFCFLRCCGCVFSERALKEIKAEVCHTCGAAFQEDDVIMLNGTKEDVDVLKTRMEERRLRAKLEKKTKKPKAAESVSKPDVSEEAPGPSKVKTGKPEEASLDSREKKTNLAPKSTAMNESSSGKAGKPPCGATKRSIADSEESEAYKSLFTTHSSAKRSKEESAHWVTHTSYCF
Sequence of UniProt Q96EU6 (Q96EU6 whole entry, looked up): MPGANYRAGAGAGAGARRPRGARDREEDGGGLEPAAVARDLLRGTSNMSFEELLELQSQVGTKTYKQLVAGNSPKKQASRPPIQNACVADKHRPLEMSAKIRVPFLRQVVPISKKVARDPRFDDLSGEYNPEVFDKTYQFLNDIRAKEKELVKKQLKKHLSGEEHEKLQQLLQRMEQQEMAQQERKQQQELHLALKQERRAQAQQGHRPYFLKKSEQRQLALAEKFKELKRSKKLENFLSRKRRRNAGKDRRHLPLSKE

Compound in the first test: CC[C@H](C)N1C=C(C2=C(C=C(C=C21)C3=CN=C(C=C3)N4CCNCC4)C(=O)NCC5=C(C=C(NC5=O)C)C)C
Kind of test: log2 fold change, soluble protein after heating vs DMSO (PISA); higher = thermal stabilisation; K562 cells, 10 uM, 30 min; active = over 0.2 and 3.5 SD of the protein, either way, in both replicates (recomputed). In short, it runs like this:
(§1)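 Values are thermal stability changes relative to control samples and are taken from duplicates. They are stated as log2 fold changes. Before quantification by TMTpro 16plex LC-MS/MS with equalised channel sums, K562 cells at 2×10^6 cells/mL were treated with 10 μM compound for 30 min, heated in aliquots for 3 min across 48°C-58°C, pooled, extracted in PBS with 0.5% NP-40 at 4°C, and centrifuged at 21,000xg for 90 min to give the soluble supernatant.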
For the target RARS2 (UniProt Q5T160), the log2 fold change was -0.003 (inactive).
The same measure, in the same setting: the value for RRP36 (UniProt Q96EU6) was -0.028 (inactive); that for RCOR1 (UniProt Q9UKL0) was 0.212 (inactive).
Regarding RBM48 isoform 2 (UniProt Q5RL73), the log2 fold change is 0.002 (inactive).
Consider RPS18 (UniProt P62269), for which the log2 fold change is -0.011 (inactive).
RPA3 (UniProt P35244): the log2 fold change was -0.002 (inactive).
In the case of RPS6KA3 (UniProt P51812), the log2 fold change is 0.065 (inactive).
For RHOXF2 (UniProt Q9BQY4), the log2 fold change is -0.046 (inactive).
On to SCAMP2 (UniProt O15127), for which the log2 fold change was -0.01 (inactive).
With SAMD4B (UniProt Q5PRF9), the log2 fold change is -0.047 (inactive).
Still for that read-out and setting: the value for RNF167 (UniProt Q9H6Y7) was -0.043 (inactive).
Consider SLC19A1 (UniProt P41440), for which the log2 fold change is -0.062 (inactive).
For SH2D1B (UniProt O14796), the log2 fold change was 0.095 (inactive).
As to RHOA (UniProt P61586), the log2 fold change was 0.065 (inactive).
In the case of RNPEP (UniProt Q9H4A4), the log2 fold change is 0.078 (inactive).
As to RAB3IL1 (UniProt E9PK89), the log2 fold change is 0.25 (inactive).
Still for that read-out and setting: in the case of RDH10 (UniProt Q8IZV5) it was 0.034 (inactive); in that of RBBP6 (UniProt Q7Z6E9), 0.013 (inactive).
For the target ROCK1 (UniProt Q13464), the log2 fold change was 0.005 (inactive).
RUFY1 (UniProt Q96T51): the log2 fold change was 0.07 (inactive).
For the target SCAMP2 (UniProt H3BUB6), the log2 fold change was -0.092 (inactive).
For RAD51 (UniProt Q06609), the log2 fold change is 0.026 (inactive).
Consider SERINC1 (UniProt Q9NRX5), for which the log2 fold change is -0.223 (inactive).
For SELENOH (UniProt Q8IZQ5), the log2 fold change was -0.05 (inactive).
On the same count and under the same terms, in the case of RPS25 (UniProt P62851) it was 0.012 (inactive); in that of RTF2 (UniProt Q9BY42), 0.003 (inactive); in that of RAB5IF isoform 5 (UniProt Q9BUV8), -0.129 (inactive).
On the same count and under the same terms, in the case of SIK3 (UniProt H0Y4E8) it was -0.02 (inactive); in that of RUFY3 isoform 3 (UniProt Q7L099), -0.071 (inactive); in that of RCOR3 isoform 3 (UniProt Q9P2K3), -0.078 (inactive).

Compound in another test: CC[C@H](C)[C@@H](C(=O)N[C@@H]([C@@H](C)O)C(=O)N[C@@H](CC(C)C)C(=O)[C@]1(CO1)C)NC(=O)[C@H]([C@@H](C)CC)N(C)C(=O)C [epoxomicin]
The test is described as above. In short, it runs like this: as §1
Take RARS2 (UniProt Q5T160): the log2 fold change was 0.04 (inactive).
In the case of RRP36 (UniProt Q96EU6), the log2 fold change was -0.203 (inactive).
Take RCOR1 (UniProt Q9UKL0): the log2 fold change was 0.002 (inactive).
With RBM48 isoform 2 (UniProt Q5RL73), the log2 fold change was 0.003 (inactive).
On to RPS18 (UniProt P62269), for which the log2 fold change was -0.111 (inactive).
On the same count and under the same terms, the value for RPA3 (UniProt P35244) was 0.06 (inactive); that for RPS6KA3 (UniProt P51812) was 0.027 (inactive); that for RHOXF2 (UniProt Q9BQY4) was 0.024 (inactive).
As to SCAMP2 (UniProt O15127), the log2 fold change is 0.001 (inactive).
Take SAMD4B (UniProt Q5PRF9): the log2 fold change is 0.02 (inactive).
For the target RNF167 (UniProt Q9H6Y7), the log2 fold change was 0.039 (inactive).
Turning to SLC19A1 (UniProt P41440), the log2 fold change was 0.087 (inactive).
Consider SH2D1B (UniProt O14796), for which the log2 fold change is 0.168 (inactive).
As for RHOA (UniProt P61586), the log2 fold change was 0.049 (inactive).
As to RNPEP (UniProt Q9H4A4), the log2 fold change is 0.042 (inactive).
RAB3IL1 (UniProt E9PK89): the log2 fold change was 0.109 (inactive).
For the target RDH10 (UniProt Q8IZV5), the log2 fold change is -0.026 (inactive).
Regarding RAF1 isoform 2 (UniProt P04049), the log2 fold change is -0.003 (inactive).
Still for that read-out and setting: the value for RBBP6 (UniProt Q7Z6E9) was -0.001 (inactive); that for ROCK1 (UniProt Q13464) was -0.011 (inactive).
Still for that read-out and setting: in the case of RUFY1 (UniProt Q96T51) it was -0.015 (inactive); in that of SCAMP2 (UniProt H3BUB6), -0.157 (inactive).
On to RAD51 (UniProt Q06609), for which the log2 fold change is 0.157 (inactive).
The same measure, in the same setting: in the case of SERINC1 (UniProt Q9NRX5) it was -0.034 (inactive).
Take SCO2 (UniProt O43819): the log2 fold change was -0.055 (inactive).
With SELENOH (UniProt Q8IZQ5), the log2 fold change is 0.058 (inactive).
As for RPS25 (UniProt P62851), the log2 fold change was -0.172 (inactive).
Consider RTF2 (UniProt Q9BY42), for which the log2 fold change was 0.118 (inactive).
Regarding RAB5IF isoform 5 (UniProt Q9BUV8), the log2 fold change is 0.017 (inactive).
As to RPAIN isoform 8 (UniProt Q86UA6), the log2 fold change was -0.118 (inactive).

Compound in another test: CCn1c(C(=O)N(C2CC2)C2CC2)cc2c3c(ncn3C)c(Nc3cc(C)n(C)n3)nc21
The description is as above. In short, it runs like this:
as §1
With RARS2 (UniProt Q5T160), the log2 fold change was 0.013 (inactive).
With RRP36 (UniProt Q96EU6), the log2 fold change was 0.002 (inactive).
With RCOR1 (UniProt Q9UKL0), the log2 fold change was -0.002 (inactive).
Take RBM48 isoform 2 (UniProt Q5RL73): the log2 fold change was 0.13 (inactive).
As for RPS18 (UniProt P62269), the log2 fold change is -0.029 (inactive).
As for RPA3 (UniProt P35244), the log2 fold change was 0.021 (inactive).
Regarding RPS6KA3 (UniProt P51812), the log2 fold change is 0.066 (inactive).
On to RHOXF2 (UniProt Q9BQY4), for which the log2 fold change is -0.079 (inactive).
The same measure, in the same setting: the value for SCAMP2 (UniProt O15127) was 0.065 (inactive); that for SAMD4B (UniProt Q5PRF9) was -0.124 (inactive).
Regarding RNF167 (UniProt Q9H6Y7), the log2 fold change was 0.103 (inactive).
Take SLC19A1 (UniProt P41440): the log2 fold change was 0.019 (inactive).
SH2D1B (UniProt O14796): the log2 fold change was 0.092 (inactive).
Regarding RHOA (UniProt P61586), the log2 fold change is 0.024 (inactive).
Take RNPEP (UniProt Q9H4A4): the log2 fold change was -0.074 (inactive).
On to RAB3IL1 (UniProt E9PK89), for which the log2 fold change was -0.138 (inactive).
In the case of RDH10 (UniProt Q8IZV5), the log2 fold change was -0.056 (inactive).
Consider RAF1 isoform 2 (UniProt P04049), for which the log2 fold change was 0.034 (inactive).
The same measure, in the same setting: in the case of RBBP6 (UniProt Q7Z6E9) it was -0.023 (inactive); in that of ROCK1 (UniProt Q13464), 0.002 (inactive); in that of RUFY1 (UniProt Q96T51), 0.009 (inactive).
Still for that read-out and setting: in the case of SCAMP2 (UniProt H3BUB6) it was -0.058 (inactive); in that of RAD51 (UniProt Q06609), -0.029 (inactive).
For SERINC1 (UniProt Q9NRX5), the log2 fold change was 0.019 (inactive).
With SCO2 (UniProt O43819), the log2 fold change was 0.042 (inactive).
Turning to SELENOH (UniProt Q8IZQ5), the log2 fold change is 0.024 (inactive).
With RPS25 (UniProt P62851), the log2 fold change was 0.034 (inactive).
Regarding RTF2 (UniProt Q9BY42), the log2 fold change was -0.049 (inactive).
Take RAB5IF isoform 5 (UniProt Q9BUV8): the log2 fold change is 0.011 (inactive).
For the target SIK3 (UniProt H0Y4E8), the log2 fold change is -0.058 (inactive).
Turning to RUFY3 isoform 3 (UniProt Q7L099), the log2 fold change is -0.046 (inactive).
Consider RCOR3 isoform 3 (UniProt Q9P2K3), for which the log2 fold change was -0.074 (inactive).

For the origin of these results see the supplement of paper PMC10849652.
